From PubChem BioAssay come the findings set out here.

Test [1] is described as follows: StAR promoter reporter inhibitors, counter-screen for LRH-1 inverse agonist project, cell-based, luminescence, high throughput (AID 651611; in the data active = inhibition above about 28%). To be noted: StAR promoter luciferase reporter counterscreen, at 3.6 µM, stronger effect = higher value. In general terms: The purpose of a counterscreen is to sort out artefacts and off-target activity.
Test [2] has as its target Nuclear receptor subfamily 5 group A member 2 (Homo sapiens) (UniProt O00482). Nature of the test: LRH-1 (NR5A2) inverse agonists, retest, confirmation, cell-based, luminescence (AID 651613; in the data active = inhibition above about 42%;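 note: HEK293T cells co-transfected with LRH-1 and StAR promoter luciferase reporter; 0% = vehicle wells and 100% = parental cells lacking receptor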). As to conditions: cell-based LRH-1 luciferase reporter, inverse agonism; at 3.6 µM; stronger effect = higher value. (In a reporter assay the amount or activity of a reporter protein is the signal.)

For test [3], the target named is Steroidogenic factor 1 (Homo sapiens) (UniProt Q13285). Nature of the test: SF1 (NR5A1) inverse agonists, counter-screen for LRH-1 inverse agonist project, cell-based, luminescence, high throughput (AID 651614; in the data active = inhibition above about 44%;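 note: cells cotransfected with StAR promoter reporter and SF1 expression vector; 0% = vehicle on cells with receptor and 100% = vehicle on cells lacking receptor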). To be noted: cell-based SF1 luciferase reporter, at 3.6 µM, stronger effect = higher value.
Test [4] can be described thus: VP16 transactivation reporter inhibitors, counter-screen for LRH-1 inverse agonist project, cell-based, luminescence, high throughput (AID 651615). As to conditions: Gal4-VP16 luciferase reporter cells, at 3.6 µM, stronger effect = higher value.

Molecules are shown by their SMILES. Activity calls are given as the source filed them. Cut-off read from the data, not from the text of the source, unless noted: active = inhibition above about 33%; inactive = the rest.

Sequence of Nuclear receptor subfamily 5 group A member 2 (Homo sapiens) (O00482 whole entry, looked up): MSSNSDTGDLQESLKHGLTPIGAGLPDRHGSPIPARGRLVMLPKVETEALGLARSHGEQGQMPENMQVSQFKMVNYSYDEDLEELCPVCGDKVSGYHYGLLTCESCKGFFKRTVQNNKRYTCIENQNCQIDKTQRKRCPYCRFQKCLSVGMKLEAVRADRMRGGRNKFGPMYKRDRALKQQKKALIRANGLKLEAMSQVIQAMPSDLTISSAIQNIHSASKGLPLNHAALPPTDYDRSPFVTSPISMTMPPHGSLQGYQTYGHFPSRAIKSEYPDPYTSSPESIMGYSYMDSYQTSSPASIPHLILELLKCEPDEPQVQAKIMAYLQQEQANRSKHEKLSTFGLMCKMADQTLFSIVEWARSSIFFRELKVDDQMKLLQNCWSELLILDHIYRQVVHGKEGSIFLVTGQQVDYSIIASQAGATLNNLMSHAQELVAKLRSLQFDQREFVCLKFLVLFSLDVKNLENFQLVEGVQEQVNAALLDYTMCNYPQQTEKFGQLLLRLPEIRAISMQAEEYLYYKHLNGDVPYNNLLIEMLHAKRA
Sequence of Steroidogenic factor 1 (Homo sapiens) (Q13285 whole entry, looked up, the tested form may be a part): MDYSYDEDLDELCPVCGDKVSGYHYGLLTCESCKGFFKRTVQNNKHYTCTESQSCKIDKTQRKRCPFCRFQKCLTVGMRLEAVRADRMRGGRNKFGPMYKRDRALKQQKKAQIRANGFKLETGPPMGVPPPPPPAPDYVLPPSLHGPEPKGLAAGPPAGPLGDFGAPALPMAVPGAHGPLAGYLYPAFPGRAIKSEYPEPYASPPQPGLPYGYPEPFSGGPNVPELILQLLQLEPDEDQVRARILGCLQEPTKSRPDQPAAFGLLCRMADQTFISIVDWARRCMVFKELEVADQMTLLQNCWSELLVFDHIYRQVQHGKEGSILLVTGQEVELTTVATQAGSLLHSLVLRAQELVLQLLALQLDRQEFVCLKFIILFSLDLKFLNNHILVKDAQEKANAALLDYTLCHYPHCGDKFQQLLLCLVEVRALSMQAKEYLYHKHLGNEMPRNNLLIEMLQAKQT

Usually inhibition stands for the change of the read-out against control, counted positive when it falls. For the compound `COC(=O)c1c(NC(=O)c2ccc([N+](=O)[O-])o2)sc2c1CCN(C(C)C)C2`, the inhibition in test [1] was 28% (active); in test [2], 45.3% (active); in test [3] it was 44.1% (active); in test [4], 0.53% (inactive).
For the compound `CC(=O)c1ccc2c(c1)C1C=CCC1C(c1cc3c(cc1Br)OCO3)N2` (stereo not drawn), the inhibition is 45.6% (active) in test [1], 50.3% (active) in test [2], 46.1% (active) in test [3] and 16.9% (inactive) in test [4].
For the compound `Cc1cc(=O)oc2c(C)c(OCC(=O)NC3CC(C)(C)NC(C)(C)C3)ccc12`, the inhibition was -1.6% (inactive) in test [1], 48% (active) in test [2], 55% (active) in test [3] and -11.2% (inactive) in test [4].
For `O=C(N/N=C/c1c[nH]c2ccccc12)c1[nH]c2ccc(Br)cc2c1-c1ccccc1` the same measures were 52.3% (active), 38% (inactive), 57% (active) and 33.6% (active).
Turning to `CCN1C(=O)c2cccc3c(N)ccc1c23`, the inhibition in test [1] is 33.4% (active); in test [2], 58.6% (active); in test [3] it was 46% (active); in test [4] it was -37.8% (inactive).
Consider `CCCOc1ccc2oc(=O)c3c(c2c1)CCCN3C(=O)CN1CCN(c2ncccn2)CC1`, for which the inhibition in test [1] is 6.16% (inactive); in test [2], 53.4% (active); in test [3], 55.7% (active); in test [4], -7.99% (inactive).
Consider `CCC(=O)Nc1ccc(NC(=O)CSc2nc3cc4c(cc3cc2C)CCC4)cc1`, for which the inhibition in test [1] is 9.63% (inactive); in test [2] it was 56.4% (active); in test [3], 50.7% (active); in test [4] it was 0.93% (inactive).
Take `CCc1cc(=O)oc2cc(C)cc(OCC(=O)NC3CC3)c12`: the inhibition is -0.05% (inactive) in test [1], 66.5% (active) in test [2], 55.9% (active) in test [3] and 10.2% (inactive) in test [4].
With `COc1ccc(NC(=O)CSc2nnc(Cc3ccccc3)c(=O)n2N)c(OC)c1`, the inhibition in test [1] was 5.02% (inactive); in test [2], 51% (active); in test [3] it was 54.2% (active); in test [4], 5.51% (inactive).
Take `COc1ccc(CCNC(=O)CSc2nc3[nH]ncc3c(=O)n2-c2ccccc2Br)cc1OC`: the inhibition in test [1] is 5.86% (inactive); in test [2], 57.3% (active); in test [3] it was 43.1% (active); in test [4], -2.5% (inactive).
As for `COc1cc(-c2noc(C)c2/C=C/c2ccc(N)cc2)cc(OC)c1OC`, the inhibition is 64.6% (active) in test [1], 38.5% (inactive) in test [2], 55.2% (active) in test [3] and -29.3% (inactive) in test [4].
In the case of `CCN(CC)C(=O)CSc1nc2ccc(NC(=O)CSc3nccn3C)cc2s1`, the inhibition in test [1] is -37.7% (inactive); in test [2], 0.81% (inactive); in test [3], 7.59% (inactive); in test [4], -9.75% (inactive).
